The supplement of paper PMC10849652
Targets with a hit are over-represented here; the source holds about 8,800 in all. About 0.5% of all pairs of compound and target were hits. Values without a mark were called inactive.

What was measured:
Experiment in all cases: log2 fold change, soluble protein after heating vs DMSO (PISA); higher = thermal stabilisation; K562 lysate, 10 uM; active = over 0.2 and 3.5 SD of the protein, either way, in both replicates (recomputed)
alvocidib = compound: CN1CC[C@H](c2c(O)cc(O)c3c(=O)cc(-c4ccccc4Cl)oc23)[C@H](O)C1 [alvocidib]
Outline: (§1)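 Values give the log-two fold change in thermal stability against solvent controls, from duplicates. Crude K562 extract at 1 mg/mL protein, made by dounce homogenisation in PBS pH 7.4 with 1 mM MgCl2, was treated with 10 μM compound for 30 min. After 3 min heating across 48°C-58°C, aliquots were pooled, adjusted to 0.5% NP-40 at 4°C and centrifuged at 21,000xg for 90 min. The supernatant was measured by TMTpro 16plex LC-MS/MS with channel sums equalised.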

Tubastatin A = compound: CN1CCc2c(c3ccccc3n2Cc2ccc(C(=O)NO)cc2)C1 [Tubastatin A]
Outline: as §1

[1] = compound: CNC(=O)C1=CC=CC=C1NC2=NC(=NC=C2Cl)NC3=C(C=C(C=C3)N4CCOCC4)OC
Outline: as §1

defactinib = compound: CNC(=O)c1ccc(Nc2ncc(C(F)(F)F)c(NCc3nccnc3N(C)S(C)(=O)=O)n2)cc1 [defactinib]
Outline: as §1

[2] = compound: CNc1nc(-c2ccc3c(N)n[nH]c3c2)cc(N2C[C@@H](C(=O)NC3CCCCC3)CC[C@H]2C)n1
Outline: as §1

encorafenib = compound: COC(=O)N[C@@H](C)CNc1nccc(-c2cn(C(C)C)nc2-c2cc(Cl)cc(NS(C)(=O)=O)c2F)n1 [encorafenib]
Outline: as §1

[3] = compound: COC(=O)[C@H](CCSC)NC(=O)C1=C(C=C(C=C1)NC[C@H](CS)N)C2=CC=CC=C2
Outline: as §1

alisertib = compound: COc1cc(Nc2ncc3c(n2)-c2ccc(Cl)cc2C(c2c(F)cccc2OC)=NC3)ccc1C(=O)O [alisertib]
Outline: as §1

[4] = compound: COc1cc2nc(-c3cc(F)ccc3O)nc(N[C@@H]3CNC[C@H]3C(C)(C)O)c2cc1OC
Outline: as §1

gefitinib = compound: COc1cc2ncnc(Nc3ccc(F)c(Cl)c3)c2cc1OCCCN1CCOCC1 [gefitinib]
Outline: as §1

lapatinib = compound: CS(=O)(=O)CCNCc1ccc(-c2ccc3ncnc(Nc4ccc(OCc5cccc(F)c5)c(Cl)c4)c3c2)o1 [lapatinib]
Outline: as §1

pictilisib = compound: CS(=O)(=O)N1CCN(Cc2cc3nc(-c4cccc5[nH]ncc45)nc(N4CCOCC4)c3s2)CC1 [pictilisib]
Outline: as §1

crizotinib = compound: C[C@@H](Oc1cc(-c2cnn(C3CCNCC3)c2)cnc1N)c1c(Cl)ccc(F)c1Cl [crizotinib]
Outline: as §1

[5] = compound: C[C@H](C1=CC=C(C=C1)C(=O)NC2=C3C=CNC3=NC=C2)N
Outline: as §1

duvelisib = compound: C[C@H](Nc1ncnc2nc[nH]c12)c1cc2cccc(Cl)c2c(=O)n1-c1ccccc1 [duvelisib]
Outline: as §1

gandotinib = compound: Cc1cc(Nc2cc(CN3CCOCC3)c3nc(C)c(Cc4ccc(Cl)cc4F)n3n2)n[nH]1 [gandotinib]
Outline: as §1

tozasertib = compound: Cc1cc(Nc2cc(N3CCN(C)CC3)nc(Sc3ccc(NC(=O)C4CC4)cc3)n2)n[nH]1 [tozasertib]
Outline: as §1

doramapimod = compound: Cc1ccc(-n2nc(C(C)(C)C)cc2NC(=O)Nc2ccc(OCCN3CCOCC3)c3ccccc23)cc1 [doramapimod]
Outline: as §1

bafetinib = compound: Cc1ccc(NC(=O)c2ccc(CN3CC[C@H](N(C)C)C3)c(C(F)(F)F)c2)cc1Nc1nccc(-c2cncnc2)n1 [bafetinib]
Outline: as §1

[6] = compound: Cc1cccc(CC(=O)N2CCc3c2ccc(-c2cn(C)c4ncnc(N)c24)c3F)n1
Outline: as §1

UniProt Q9Y6X9, sequence (Q9Y6X9 whole entry, looked up): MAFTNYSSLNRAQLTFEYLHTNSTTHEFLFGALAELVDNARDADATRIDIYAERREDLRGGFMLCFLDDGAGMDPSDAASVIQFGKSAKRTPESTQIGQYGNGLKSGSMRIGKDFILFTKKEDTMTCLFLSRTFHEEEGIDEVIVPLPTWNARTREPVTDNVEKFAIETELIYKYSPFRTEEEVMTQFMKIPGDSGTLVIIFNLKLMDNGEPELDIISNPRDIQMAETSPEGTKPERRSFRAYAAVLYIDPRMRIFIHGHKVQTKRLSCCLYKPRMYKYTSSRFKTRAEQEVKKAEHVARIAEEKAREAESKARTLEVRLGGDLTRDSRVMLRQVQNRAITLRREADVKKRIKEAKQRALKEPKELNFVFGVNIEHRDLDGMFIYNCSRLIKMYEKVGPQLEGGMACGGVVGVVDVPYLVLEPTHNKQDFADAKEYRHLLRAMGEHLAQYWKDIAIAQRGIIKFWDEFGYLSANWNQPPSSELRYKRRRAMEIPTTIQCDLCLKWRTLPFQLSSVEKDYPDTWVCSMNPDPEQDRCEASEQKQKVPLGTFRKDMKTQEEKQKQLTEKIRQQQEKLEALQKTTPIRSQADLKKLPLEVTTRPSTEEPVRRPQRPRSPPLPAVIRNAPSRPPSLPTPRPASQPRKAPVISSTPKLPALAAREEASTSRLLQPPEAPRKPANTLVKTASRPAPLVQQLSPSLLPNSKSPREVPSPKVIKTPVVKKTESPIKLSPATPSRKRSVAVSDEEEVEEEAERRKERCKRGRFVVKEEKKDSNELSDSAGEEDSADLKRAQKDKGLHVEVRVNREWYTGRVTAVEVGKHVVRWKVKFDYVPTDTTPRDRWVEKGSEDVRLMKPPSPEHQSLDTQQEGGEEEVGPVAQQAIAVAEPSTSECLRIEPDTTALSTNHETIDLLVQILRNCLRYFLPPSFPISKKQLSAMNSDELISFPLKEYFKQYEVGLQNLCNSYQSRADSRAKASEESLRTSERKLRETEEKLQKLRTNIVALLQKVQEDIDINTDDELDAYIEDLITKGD
UniProt Q9BW19, sequence (Q9BW19 whole entry, looked up): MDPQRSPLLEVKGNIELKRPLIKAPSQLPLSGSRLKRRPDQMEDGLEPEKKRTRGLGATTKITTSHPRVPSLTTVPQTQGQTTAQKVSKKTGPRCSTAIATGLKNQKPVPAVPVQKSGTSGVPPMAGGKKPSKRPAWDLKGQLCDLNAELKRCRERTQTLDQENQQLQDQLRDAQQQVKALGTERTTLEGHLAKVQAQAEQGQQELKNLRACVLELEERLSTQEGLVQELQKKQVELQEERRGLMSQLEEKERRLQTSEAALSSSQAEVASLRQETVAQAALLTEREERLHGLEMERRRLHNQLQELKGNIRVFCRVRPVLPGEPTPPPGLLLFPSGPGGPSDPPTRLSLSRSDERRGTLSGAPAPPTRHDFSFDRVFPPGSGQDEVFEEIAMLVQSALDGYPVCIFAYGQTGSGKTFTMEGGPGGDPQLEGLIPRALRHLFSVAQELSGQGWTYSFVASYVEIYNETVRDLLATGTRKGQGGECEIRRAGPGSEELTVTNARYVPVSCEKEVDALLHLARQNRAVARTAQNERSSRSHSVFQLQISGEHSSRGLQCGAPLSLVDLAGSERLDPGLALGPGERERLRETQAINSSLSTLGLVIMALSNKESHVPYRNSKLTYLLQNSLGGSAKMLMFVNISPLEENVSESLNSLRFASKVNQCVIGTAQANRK
UniProt Q00013, sequence (Q00013 whole entry, looked up): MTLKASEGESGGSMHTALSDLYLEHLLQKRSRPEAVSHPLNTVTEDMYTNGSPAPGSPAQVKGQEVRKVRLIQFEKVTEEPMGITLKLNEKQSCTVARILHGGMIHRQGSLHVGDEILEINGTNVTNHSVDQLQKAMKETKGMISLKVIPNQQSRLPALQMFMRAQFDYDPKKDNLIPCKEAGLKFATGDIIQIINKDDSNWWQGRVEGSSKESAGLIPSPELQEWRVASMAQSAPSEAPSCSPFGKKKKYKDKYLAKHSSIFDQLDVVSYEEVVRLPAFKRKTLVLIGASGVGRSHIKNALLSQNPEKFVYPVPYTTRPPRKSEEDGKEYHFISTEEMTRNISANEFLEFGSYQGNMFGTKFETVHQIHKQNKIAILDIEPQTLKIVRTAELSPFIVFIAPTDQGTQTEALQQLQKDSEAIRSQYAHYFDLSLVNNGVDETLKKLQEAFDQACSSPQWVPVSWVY
UniProt Q9Y448, sequence (Q9Y448 whole entry, looked up): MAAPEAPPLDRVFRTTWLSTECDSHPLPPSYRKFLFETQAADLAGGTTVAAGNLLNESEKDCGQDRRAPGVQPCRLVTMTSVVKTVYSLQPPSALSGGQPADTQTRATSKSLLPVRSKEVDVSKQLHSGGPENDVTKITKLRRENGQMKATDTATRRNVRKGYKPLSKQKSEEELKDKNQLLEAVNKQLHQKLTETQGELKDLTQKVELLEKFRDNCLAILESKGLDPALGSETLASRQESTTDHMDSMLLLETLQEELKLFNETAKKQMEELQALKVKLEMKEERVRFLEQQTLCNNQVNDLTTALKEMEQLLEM
UniProt Q8IVT5, sequence (Q8IVT5 whole entry, looked up): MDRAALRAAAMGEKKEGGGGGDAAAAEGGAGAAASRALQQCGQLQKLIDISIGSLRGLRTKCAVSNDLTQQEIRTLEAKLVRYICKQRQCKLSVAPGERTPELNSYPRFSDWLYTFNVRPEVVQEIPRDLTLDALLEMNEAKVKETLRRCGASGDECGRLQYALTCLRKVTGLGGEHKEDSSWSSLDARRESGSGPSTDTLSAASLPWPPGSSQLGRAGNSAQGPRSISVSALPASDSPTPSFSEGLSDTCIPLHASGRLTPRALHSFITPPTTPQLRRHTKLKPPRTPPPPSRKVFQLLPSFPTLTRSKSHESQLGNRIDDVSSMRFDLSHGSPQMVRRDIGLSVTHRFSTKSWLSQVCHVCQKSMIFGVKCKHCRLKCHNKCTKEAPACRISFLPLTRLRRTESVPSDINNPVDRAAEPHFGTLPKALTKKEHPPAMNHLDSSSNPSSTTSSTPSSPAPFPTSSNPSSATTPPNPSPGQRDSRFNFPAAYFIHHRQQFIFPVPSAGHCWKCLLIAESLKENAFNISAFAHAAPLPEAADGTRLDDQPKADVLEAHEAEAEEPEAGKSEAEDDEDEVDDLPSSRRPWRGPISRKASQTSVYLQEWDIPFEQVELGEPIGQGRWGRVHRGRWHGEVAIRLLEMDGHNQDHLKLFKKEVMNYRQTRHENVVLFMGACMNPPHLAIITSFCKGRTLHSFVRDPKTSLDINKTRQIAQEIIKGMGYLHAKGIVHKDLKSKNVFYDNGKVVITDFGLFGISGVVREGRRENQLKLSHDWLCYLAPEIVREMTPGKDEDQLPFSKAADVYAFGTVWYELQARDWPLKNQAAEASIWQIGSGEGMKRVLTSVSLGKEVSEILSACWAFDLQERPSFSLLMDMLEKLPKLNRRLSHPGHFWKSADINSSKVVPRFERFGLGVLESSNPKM
UniProt Q86V48, sequence (Q86V48 whole entry, looked up): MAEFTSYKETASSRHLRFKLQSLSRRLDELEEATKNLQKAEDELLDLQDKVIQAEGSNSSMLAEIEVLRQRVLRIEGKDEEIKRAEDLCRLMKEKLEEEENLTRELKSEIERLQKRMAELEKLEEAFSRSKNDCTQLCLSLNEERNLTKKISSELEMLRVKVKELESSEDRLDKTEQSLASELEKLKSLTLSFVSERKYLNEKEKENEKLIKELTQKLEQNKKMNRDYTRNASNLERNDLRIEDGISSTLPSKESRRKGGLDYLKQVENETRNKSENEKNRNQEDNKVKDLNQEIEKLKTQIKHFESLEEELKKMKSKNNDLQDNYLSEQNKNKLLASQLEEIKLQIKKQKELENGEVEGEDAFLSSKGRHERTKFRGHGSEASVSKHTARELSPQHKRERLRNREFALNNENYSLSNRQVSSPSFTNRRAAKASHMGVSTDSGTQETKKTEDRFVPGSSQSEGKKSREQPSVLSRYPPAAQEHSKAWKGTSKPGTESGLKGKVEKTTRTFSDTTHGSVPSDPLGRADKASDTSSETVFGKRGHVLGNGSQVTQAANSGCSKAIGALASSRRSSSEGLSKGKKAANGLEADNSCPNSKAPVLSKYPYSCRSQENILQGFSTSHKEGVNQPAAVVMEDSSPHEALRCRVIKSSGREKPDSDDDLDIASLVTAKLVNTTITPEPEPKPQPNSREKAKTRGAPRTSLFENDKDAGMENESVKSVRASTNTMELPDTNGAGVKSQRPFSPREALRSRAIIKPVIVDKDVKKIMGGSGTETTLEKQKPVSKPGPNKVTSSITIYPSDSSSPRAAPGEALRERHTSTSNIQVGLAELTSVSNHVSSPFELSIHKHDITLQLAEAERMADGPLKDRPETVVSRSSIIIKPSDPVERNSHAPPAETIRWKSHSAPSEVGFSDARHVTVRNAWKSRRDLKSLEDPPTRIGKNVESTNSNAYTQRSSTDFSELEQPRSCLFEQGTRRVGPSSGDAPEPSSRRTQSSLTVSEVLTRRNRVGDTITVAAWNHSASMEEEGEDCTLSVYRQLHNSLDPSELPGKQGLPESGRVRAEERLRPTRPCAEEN
UniProt Q16644, sequence (Q16644 whole entry, looked up): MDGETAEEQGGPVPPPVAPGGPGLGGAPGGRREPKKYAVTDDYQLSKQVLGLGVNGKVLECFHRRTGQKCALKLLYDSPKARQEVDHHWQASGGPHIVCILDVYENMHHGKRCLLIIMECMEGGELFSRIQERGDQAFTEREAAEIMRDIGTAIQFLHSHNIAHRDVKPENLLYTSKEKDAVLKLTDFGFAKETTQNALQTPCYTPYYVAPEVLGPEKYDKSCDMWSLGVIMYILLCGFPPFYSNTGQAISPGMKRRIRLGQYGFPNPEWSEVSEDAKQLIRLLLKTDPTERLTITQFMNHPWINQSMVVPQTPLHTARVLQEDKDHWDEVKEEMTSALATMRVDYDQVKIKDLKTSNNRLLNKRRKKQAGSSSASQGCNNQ

Target | log2 fold change (alvocidib) | log2 fold change (Tubastatin A) | log2 fold change [1] | log2 fold change (defactinib) | log2 fold change [2] | log2 fold change (encorafenib) | log2 fold change [3] | log2 fold change (alisertib) | log2 fold change [4] | log2 fold change (gefitinib) | log2 fold change (lapatinib) | log2 fold change (pictilisib) | log2 fold change (crizotinib) | log2 fold change [5] | log2 fold change (duvelisib) | log2 fold change (gandotinib) | log2 fold change (tozasertib) | log2 fold change (doramapimod) | log2 fold change (bafetinib) | log2 fold change [6]
MAT2B (UniProt Q9NZL9) | -0.028 | 0.063 | -0.013 | 0.003 | -0.01 | -0.009 | -0.006 | 0.032 | 0.016 | -0.006 | 0.008 | -0.028 | 0.007 | 0.063 | -0.031 | -0.02 | 0.019 | -0.023 | -0.007 | 0.005
MAPKAPK3 (UniProt Q16644) | 0.038 | -0.125 | 0.015 | 0.033 | -0.11 | -0.015 | 0.055 | -0.055 | 0.006 | 0.148 | 0 | -0.013 | -0.026 | 0.034 | -0.038 | -0.044 | 0.046 | -0.025 | 0.026 | -0.014
KNSTRN (UniProt Q9Y448) | 0.001 | -0.062 | 0.038 | -0.029 | 0.053 | 0.074 | -0.264 (active) | 0.043 | -0.016 | -0.022 | 0.013 | 0.05 | 0.029 | 0.065 | -0.009 | -0.024 | 0.026 | -0.052 | 0.024 | -0.056
LUZP1 (UniProt Q86V48) | -0.027 | -0.061 | 0.099 | -0.056 | 0.004 | 0.023 | -0.074 | -0.014 | 0.012 | 0.039 | -0.006 | -0.02 | -0.012 | 0.008 | -0.026 | 0.036 | -0.011 | -0.009 | -0.034 | -0.011
MED8 isoform 2 (UniProt Q96G25) | 0.026 | -0.048 | 0.023 | -0.009 | 0.045 | 0.056 | -0.113 | -0.07 | 0.059 | -0.038 | 0.005 | -0.051 | 0.014 | 0.269 (active) | 0.023 | -0.026 | 0.047 | 0.069 | -0.031 | -0.044
MAPKAPK5 (UniProt Q8IW41) | 0.055 | 0 | 0.006 | 0.003 | -0.089 | -0.074 | -0.125 | -0.006 | 0.01 | 0.019 | 0.05 | -0.008 | -0.085 | 0.111 | 0.04 | -0.07 | -0.004 | 0.015 | 0.019 | -0.053
KSR1 (UniProt Q8IVT5) | 0.214 | -0.086 | -0.042 | -0.045 | -0.038 | 0.075 | 0.257 | 0.028 | 0.115 | -0.016 | -0.107 | 0.064 | -0.015 | 0.006 | -0.026 | -0.087 | 0.017 | -0.065 | -0.038 | -0.156
MORC2 (UniProt Q9Y6X9) | 0.018 | -0.095 | 0 | 0.013 | -0.012 | 0.02 | 0.025 | 0.001 | -0.008 | -0.02 | 0.016 | 0.015 | -0.012 | -0.049 | 0.04 | -0.032 | 0.008 | 0.012 | -0.032 | 0.043
MRPL12 (UniProt P52815) | 0.066 | 0.117 | 0.06 | 0.096 | 0.037 | 0.003 | -0.079 | 0.115 | -0.01 | -0.153 | 0.094 | -0.019 | 0.086 | -0.1 | 0.011 | 0 | 0.077 | -0.031 | -0.073 | 0.035
MFF isoform 2 (UniProt Q9GZY8) | -0.046 | -0.038 | -0.052 | 0.027 | 0.024 | 0.068 | -0.113 | 0.042 | -0.075 | 0.048 | 0.055 | 0.028 | 0 | -0.239 (active) | 0.022 | 0.106 | -0.031 | -0.035 | -0.031 | 0.24
KIFC1 (UniProt Q9BW19) | -0.022 | -0.15 | -0.013 | -0.003 | 0.024 | -0.03 | 0.14 | 0.011 | 0.008 | -0.01 | -0.021 | -0.013 | -0.019 | -0.016 | -0.003 | -0.05 | 0.047 | 0.021 | -0.027 | 0.031
KPNA2 (UniProt P52292) | 0.018 | -0.083 | -0.012 | 0.012 | -0.013 | -0.005 | 0.122 | 0.008 | -0.017 | 0.003 | -0.016 | 0.024 | -0.063 | -0.001 | 0.011 | -0.066 | 0.017 | 0.003 | -0.028 | 0.05
LTN1 isoform 3 (UniProt O94822) | 0.016 | -0.259 | -0.014 | -0.009 | -0.063 | 0.034 | -0.072 | 0.017 | 0.035 | -0.021 | 0.086 | -0.017 | -0.046 | 0.027 | -0.029 | -0.18 | 0.003 | 0.009 | -0.071 | 0.007
MPP1 (UniProt Q00013) | -0.01 | -0.01 | -0.007 | -0.002 | 0.01 | -0.015 | 0.011 | -0.008 | -0.007 | 0 | 0.006 | 0.016 | 0.001 | -0.006 | 0.012 | -0.008 | 0.017 | 0.006 | -0.015 | 0.001
MARK3 (UniProt P27448) | -0.071 | -0.119 | -0.188 | -0.158 | 0.113 | 0.038 | 0.129 | 0.006 | 0.003 | -0.02 | 0.007 | -0.061 | -0.206 | 0.043 | 0.011 | -0.089 | -0.143 | -0.081 | -0.088 | 0.049
MAP1S (UniProt Q66K74) | 0.027 | -0.072 | -0.01 | 0.018 | -0.015 | 0.008 | 0.06 | 0.006 | -0.008 | -0.021 | 0.009 | -0.06 | -0.016 | -0.021 | 0.004 | -0.065 | 0.035 | 0.003 | -0.03 | 0.049
